Active and inactive are the calls of the source.

This note sets out measurements from PubChem BioAssay.

Assay [1] can be described thus: small molecules captured by biotinylated probe aFSTL3 – biochemical, small-molecule microarray, fluorescence 635/667, stem cell growth factor project, primary screen (AID 1064).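 Note: measures binding of the biotinylated anti-FSTL3 antibody to printed compounds.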 Particulars: higher = more signal.
Assay [2] in a line: binders from COS7 lysate, DM2A8 probe, primary screen, torsin A project, cell lysate, small-molecule microarray, fluorescence 635/667 (AID 1065). Particulars: higher = more signal, COS7 lysate expressing mutant human TOR1A.
The nature of assay [3]: small molecules captured by biotinylated probe aFGF2 – biochemical, small-molecule microarray, fluorescence 635/667, stem cell growth factor project, primary screen (AID 1067).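 Note: measures binding of biotinylated aFGF2 protein to printed compounds on slides; z-score merges feature fluorescence and signal-to-noise across triplicate slides.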 As to conditions: higher = more signal.
Assay [4] is described as follows: small molecules captured by biotinylated probe aFGF10 – biochemical, small-molecule microarray, fluorescence 635/667, stem cell growth factor project, primary screen (AID 1071).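 Note: score merges 667 nm spot intensity and signal to noise from triplicate slides.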 As to conditions: higher = more signal.
The target in assay [5] is Neurogenic locus notch homolog protein 2 (Homo sapiens) (UniProt Q04721). Put plainly: small molecules binding Notch2 protein – biochemical, small-molecule microarray, 635 nm fluorescence, stem cell growth factors, primary screen (AID 1073). Particulars: higher = more signal.
Chain of Neurogenic locus notch homolog protein 2 (Homo sapiens) (Q04721 whole entry, looked up, canonical isoform): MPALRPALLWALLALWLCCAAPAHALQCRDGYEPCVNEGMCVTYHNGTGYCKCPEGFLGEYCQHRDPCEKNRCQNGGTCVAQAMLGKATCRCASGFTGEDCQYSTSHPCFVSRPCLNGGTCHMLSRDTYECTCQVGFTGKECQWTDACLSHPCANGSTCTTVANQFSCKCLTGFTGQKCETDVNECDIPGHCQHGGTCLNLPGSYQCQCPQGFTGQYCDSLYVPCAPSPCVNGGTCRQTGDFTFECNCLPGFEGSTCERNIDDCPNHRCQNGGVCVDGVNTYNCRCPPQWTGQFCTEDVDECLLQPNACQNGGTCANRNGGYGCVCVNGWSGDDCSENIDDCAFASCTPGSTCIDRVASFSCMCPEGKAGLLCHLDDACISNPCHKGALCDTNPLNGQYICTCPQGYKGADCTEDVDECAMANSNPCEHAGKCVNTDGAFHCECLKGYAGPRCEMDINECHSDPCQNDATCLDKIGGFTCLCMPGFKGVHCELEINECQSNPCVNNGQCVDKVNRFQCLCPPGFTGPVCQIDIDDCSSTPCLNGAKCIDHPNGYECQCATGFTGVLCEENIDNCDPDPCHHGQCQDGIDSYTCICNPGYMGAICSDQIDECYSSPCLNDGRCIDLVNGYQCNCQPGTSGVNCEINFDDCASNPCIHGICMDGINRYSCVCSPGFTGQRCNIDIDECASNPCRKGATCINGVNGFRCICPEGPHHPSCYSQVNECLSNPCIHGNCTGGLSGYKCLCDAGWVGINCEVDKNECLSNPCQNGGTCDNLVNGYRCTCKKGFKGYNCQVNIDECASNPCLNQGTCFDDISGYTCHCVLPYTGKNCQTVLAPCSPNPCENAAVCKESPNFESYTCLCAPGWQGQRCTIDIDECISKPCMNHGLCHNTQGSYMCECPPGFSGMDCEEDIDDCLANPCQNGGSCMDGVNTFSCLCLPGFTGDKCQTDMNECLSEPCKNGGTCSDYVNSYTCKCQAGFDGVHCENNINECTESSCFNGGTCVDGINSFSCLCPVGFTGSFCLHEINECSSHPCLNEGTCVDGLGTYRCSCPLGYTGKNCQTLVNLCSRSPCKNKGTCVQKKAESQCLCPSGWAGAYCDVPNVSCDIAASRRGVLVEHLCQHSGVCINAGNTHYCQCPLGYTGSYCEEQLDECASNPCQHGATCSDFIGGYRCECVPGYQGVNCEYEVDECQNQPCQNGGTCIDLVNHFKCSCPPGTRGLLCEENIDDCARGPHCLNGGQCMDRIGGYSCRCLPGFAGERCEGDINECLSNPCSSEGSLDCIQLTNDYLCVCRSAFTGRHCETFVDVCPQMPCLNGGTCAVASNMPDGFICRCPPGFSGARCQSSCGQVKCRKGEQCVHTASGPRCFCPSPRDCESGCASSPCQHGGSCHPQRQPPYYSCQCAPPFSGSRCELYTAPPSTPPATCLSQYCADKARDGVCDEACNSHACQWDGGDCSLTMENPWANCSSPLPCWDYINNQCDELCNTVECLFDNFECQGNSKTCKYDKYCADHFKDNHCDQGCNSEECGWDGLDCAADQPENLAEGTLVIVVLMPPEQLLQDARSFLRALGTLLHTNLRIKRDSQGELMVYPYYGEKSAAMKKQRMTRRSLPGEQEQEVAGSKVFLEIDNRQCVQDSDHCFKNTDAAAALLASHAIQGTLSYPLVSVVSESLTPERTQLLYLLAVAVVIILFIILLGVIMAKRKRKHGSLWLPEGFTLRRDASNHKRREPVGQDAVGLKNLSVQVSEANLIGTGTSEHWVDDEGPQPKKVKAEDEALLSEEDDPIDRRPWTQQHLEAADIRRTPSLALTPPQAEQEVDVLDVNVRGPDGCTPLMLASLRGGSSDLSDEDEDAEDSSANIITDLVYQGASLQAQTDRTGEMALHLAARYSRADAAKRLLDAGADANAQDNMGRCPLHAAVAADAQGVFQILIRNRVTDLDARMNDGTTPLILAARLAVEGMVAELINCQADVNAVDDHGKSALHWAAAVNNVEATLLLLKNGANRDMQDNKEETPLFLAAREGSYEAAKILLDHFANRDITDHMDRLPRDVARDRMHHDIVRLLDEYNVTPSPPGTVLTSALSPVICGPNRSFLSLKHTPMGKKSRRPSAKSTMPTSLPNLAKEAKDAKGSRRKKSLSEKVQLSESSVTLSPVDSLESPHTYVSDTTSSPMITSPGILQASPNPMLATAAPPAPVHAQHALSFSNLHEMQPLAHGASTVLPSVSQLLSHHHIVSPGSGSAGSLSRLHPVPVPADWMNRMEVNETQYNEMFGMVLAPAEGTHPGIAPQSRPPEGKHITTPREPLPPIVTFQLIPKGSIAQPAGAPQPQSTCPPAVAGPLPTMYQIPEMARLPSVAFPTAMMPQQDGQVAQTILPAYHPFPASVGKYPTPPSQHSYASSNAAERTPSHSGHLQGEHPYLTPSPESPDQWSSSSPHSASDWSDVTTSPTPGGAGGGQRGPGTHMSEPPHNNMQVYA
Assay [6] has as its target Pro-neuregulin-1, membrane-bound isoform (Homo sapiens) (UniProt Q02297). Put plainly: small molecules binding neuregulin-1 protein – biochemical, small-molecule microarray, fluorescence 635/667, psychiatric disease protein project, primary screen (AID 1075).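 Note: score combines 667 nm spot fluorescence with signal to noise.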 As to conditions: NRG1 binding, 635 nm fluorescence, higher = more signal.
Assay [7] has as its system Neuregulin-1 EGF-like domain. The experiment in a line: small molecules binding NRG1 EGF domain – biochemical, small-molecule microarray, 635 nm fluorescence, primary screen (AID 1081).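 Note: binding of the protein to compounds printed on small-molecule microarray slides.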 As to conditions: higher = more signal.
A short description of assay [8]: FRG1 expression reporter modulators in myotubes – cell-based, C2C12 myotubes, firefly/Renilla luciferase, luminescence, FRG1 inhibition for FSHD, primary screen (AID 1084). As to conditions: FRG1 promoter luciferase, higher = more signal, called active from +8 up or from −8 down.
A short description of assay [9]: small molecules captured by biotinylated probe aFST – biochemical, small-molecule microarray, fluorescence 635/667, stem cell growth factor project, primary screen (AID 1086).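 Note: score merges 667 nm fluorescence with signal-to-noise of each printed compound spot.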 As to conditions: higher = more signal.
The nature of assay [10]: binders of probe aHhip on microarray, primary screen, stem cell growth factor project, biochemical, small-molecule microarray, fluorescence 635/667 (AID 1087).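 Note: score merges spot fluorescence at 667nm with spot signal to noise ratio.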 As to conditions: higher = more signal.
In assay [11] the test system is PRMT1 (protein arginine N-methyltransferase 1). The experiment in a line: small molecules binding arginine methyltransferase PRMT1 – biochemical, small-molecule microarray, 635 nm fluorescence, primary screen (AID 1088).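 Note: binding of Prmt1 protein to compounds spotted on small-molecule microarray slides.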 As to conditions: higher = more signal.
The nature of assay [12]: growth effects on S. cerevisiae YJM789 – YJM789 clinical isolate, OD600, 24 h, basal, primary screen (AID 1089).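 Note: growth of clinical yeast isolate S. cerevisiae YJM 789 seeded 1000 cells per well; test concentration not given here.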 Particulars: higher = more signal, called active from +8 up or from −8 down.
The nature of assay [13]: S. pombe growth modifiers, basal conditions – strain 972, OD600, 24 h, no modulator, primary screen (AID 1090).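 Note: basal condition with compound alone and no growth modifier present; test concentration not given here.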 Particulars: S. pombe 972 growth, higher = more signal, called active from +8 up or from −8 down.
The nature of assay [14]: budding yeast growth modifiers under rapamycin – strain BY4716, OD600, 96 h, primary screen (AID 1091). Note: test concentration not given here. Particulars: S. cerevisiae BY4716 + rapamycin, higher = more signal, called active from +8 up or from −8 down.
Assay [15] concerns the target Torsin-1A-interacting protein 2 (Homo sapiens) (UniProt Q8NFQ8). The experiment in a line: small molecules binding lysate-expressed LULL1 – cell lysate, human LULL1 lysate, 635/667 nm fluorescence, primary screen (AID 1092).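 Note: probe is lysate of COS7 cells overexpressing human LULL1; score merges per-feature 667 nm fluorescence with signal-to-noise.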 Particulars: small-molecule microarray, hLULL1 lysate binding, 635 nm fluorescence; higher = more signal.
Assay [16] is described as follows: optical density change of DRC41 E. coli – strain DRC41, OD650, 24 h, E. coli filamentation project, primary screen (AID 1093).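 Note: MC1000 strain lacking acrAB efflux and sulA so SOS filamentation is blocked; test concentration not given here.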 As to conditions: E. coli DRC41 growth, higher = more signal, called active from +8 up or from −8 down.
Assay [17] in a line: probe aLefty2 binding to arrayed compounds – biochemical, biotinylated probe, 635/667 nm fluorescence, primary screen (AID 1094).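 Note: score merges spot fluorescence near 667 nm with spot signal-to-noise ratio.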 Particulars: small-molecule microarray, higher = more signal.
Assay [18] has as its system Noggin (protein binding on small-molecule microarray). The experiment in a line: small molecules binding Noggin protein – biochemical, 635/667 nm fluorescence, primary screen (AID 1095).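 Note: score merges 667 nm feature fluorescence with signal to noise over triplicate slides.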 As to conditions: 635 nm fluorescence, higher = more signal.
For assay [19], the target named is Neurogenic locus notch homolog protein 3 (Homo sapiens) (UniProt Q9UM47). Put plainly: small molecules binding NOTCH3 protein – biochemical, 635/667 nm fluorescence, primary screen (AID 1096). As to conditions: small-molecule microarray, 635 nm fluorescence, higher = more signal.
Assay [20] is described as follows: probe aEGFR binding to arrayed compounds – biochemical, biotinylated probe, 635/667 nm fluorescence, primary screen (AID 1097).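 Note: probe is a biotinylated anti-EGFR antibody binding compounds printed on slides; score combines fluorescence near 667 nm and signal to noise of each spot.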 Particulars: small-molecule microarray, higher = more signal.

Chain of Pro-neuregulin-1, membrane-bound isoform (Homo sapiens) (Q02297 whole entry, looked up, the tested form may be a part, canonical isoform): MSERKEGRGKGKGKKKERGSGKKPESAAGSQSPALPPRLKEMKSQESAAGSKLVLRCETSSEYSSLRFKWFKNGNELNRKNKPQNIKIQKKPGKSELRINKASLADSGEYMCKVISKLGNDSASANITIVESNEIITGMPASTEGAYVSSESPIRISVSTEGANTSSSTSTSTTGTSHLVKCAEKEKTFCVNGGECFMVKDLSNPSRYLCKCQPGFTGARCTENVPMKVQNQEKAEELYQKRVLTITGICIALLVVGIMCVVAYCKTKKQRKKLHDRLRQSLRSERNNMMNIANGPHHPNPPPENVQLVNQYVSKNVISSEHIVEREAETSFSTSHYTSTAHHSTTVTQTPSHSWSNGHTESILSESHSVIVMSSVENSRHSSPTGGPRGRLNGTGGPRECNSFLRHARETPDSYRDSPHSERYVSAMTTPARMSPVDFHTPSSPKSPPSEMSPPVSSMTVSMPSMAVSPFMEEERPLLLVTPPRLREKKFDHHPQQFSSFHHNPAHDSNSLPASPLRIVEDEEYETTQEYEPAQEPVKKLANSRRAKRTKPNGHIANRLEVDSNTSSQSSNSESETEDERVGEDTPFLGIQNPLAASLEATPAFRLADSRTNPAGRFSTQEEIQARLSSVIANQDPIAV
Chain of Torsin-1A-interacting protein 2 (Homo sapiens) (Q8NFQ8 whole entry, looked up): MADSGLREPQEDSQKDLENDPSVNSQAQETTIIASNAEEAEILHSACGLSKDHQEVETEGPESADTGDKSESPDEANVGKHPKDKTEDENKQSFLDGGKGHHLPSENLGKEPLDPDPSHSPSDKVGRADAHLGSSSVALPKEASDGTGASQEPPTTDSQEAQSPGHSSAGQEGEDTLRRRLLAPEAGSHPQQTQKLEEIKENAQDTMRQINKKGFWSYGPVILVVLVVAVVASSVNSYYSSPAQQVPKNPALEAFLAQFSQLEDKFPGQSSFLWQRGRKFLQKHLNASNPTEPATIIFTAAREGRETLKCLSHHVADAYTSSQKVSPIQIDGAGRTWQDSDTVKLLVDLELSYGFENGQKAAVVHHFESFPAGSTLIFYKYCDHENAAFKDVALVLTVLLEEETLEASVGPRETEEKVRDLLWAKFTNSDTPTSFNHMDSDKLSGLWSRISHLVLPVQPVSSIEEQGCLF

With `CCCNC(=O)[C@@H]1c2ccccc2C(=O)N(C2CCCCC2)[C@H]1c1ccc(CO)cc1`, the composite z-score in assay [1] was -0.162; in assay [2], 0.325; in assay [3], -0.0374; in assay [4], 0.549; in assay [5], 1.41; in assay [6], 1.16. Moreover, the composite z-score in [7] amounted to 1.29; in assay [9], 0.56; in assay [10] it was 0.0785; in [11], 1.53; in assay [15], 3.01; in assay [17] it was 0.0511. Besides, the results for the composite z-score in assay [18], in [19] and in [20] were 0.771, 1.1 and 0.0634, respectively. Besides, the z-score in assay [8] is -0.0971 (inactive); in assay [12] it was -0.104 (inactive); in assay [13], 1.15 (inactive); in assay [14], 1.29 (inactive); in [16] it was -0.358 (inactive).

As to `CCN1C(C)=C(C(=O)OC)[C@@H](c2ccccc2)N2C(=O)[C@](O)(C(=O)OC)[C@@H](c3ccccc3)C(C(C)=O)=C12`, the composite z-score in [1] is -0.0393; in assay [2], -0.0183; in assay [3], -0.0621; in assay [4], 0.391; in [5], 0.991; in assay [6], -0.485. For the same compound, the composite z-score is 0.913 in assay [7]; 0.283 in [9]; -0.262 in assay [10]; -0.107 in assay [11]; 0.241 in assay [15]; 0.0417 in assay [17]. The composite z-score in [18] is 0.506; in assay [19], 0.768; in assay [20], 0.186. Further, the z-score in [8] was -1.88 (inactive); in [12], -3.56 (inactive); in assay [13], -3.03 (inactive); in assay [14] it was -2.26 (inactive); in [16], 0.556 (inactive).

Turning to `CO[C@H]1COC(=O)[C@H](C)NC(=O)CC=C[C@@H](C)[C@H](NS(=O)(=O)c2ccc(C)cc2)COC(=O)[C@@H](OCc2ccccc2)C=C[C@@H]1C`, the composite z-score in assay [1] is -0.452; in assay [2], 0.148; in [3], -0.183; in assay [4], -0.0799; in [5], -0.563; in [6] it was -0.157. Also, the composite z-score in assay [7] is -0.477; in assay [9] it was -0.234; in [10] it was -0.0237; in assay [11], 0.229; in assay [15] it was -0.569; in assay [17], -0.316. Also, the composite z-score in [18] is 0.801; in [19], -0.439; in [20], -0.168. In addition, the z-score in [8] was -0.0584 (inactive); in assay [12], 1.22 (inactive); in assay [13] it was 0.129 (inactive); in assay [14], 2.1 (inactive); in assay [16], 0.176 (inactive).

Consider `NC(=O)NCC#Cc1ccc2c(c1)[C@]1(C(=O)N2)[C@H](C(=O)N2CCCCCCC2)[C@H]2C(=O)O[C@H](c3ccccc3)[C@H](c3ccccc3)N2[C@@H]1c1ccccc1OCCO`, for which the composite z-score came to 3.86 in [1]; 2.03 in assay [2]; 0.876 in assay [3]; 0.921 in assay [4]; 1.43 in assay [5]; 1.92 in assay [6]. For the same compound, the composite z-score was determined as 0.589 in assay [7]; 3.38 in [9]; 0.526 in [10]; 1.54 in assay [11]; 4.33 in [15]; 1.65 in assay [17]. Moreover, the composite z-score in assay [18] came out at 1.36; in [19] it was 1.05; in assay [20], 1.3. Also, the z-score in assay [8] was 0.423 (inactive); in [12], 0.305 (inactive); in assay [13] it was -3.26 (inactive); in assay [14], 1 (inactive); in [16], 1.82 (inactive).

In the case of `COCCOC(=O)N1C(=O)[C@@]2(c3cc(C#CCCO)ccc31)[C@H](C(=O)N1CCCCCCC1)[C@H]1C(=O)O[C@H](c3ccccc3)[C@H](c3ccccc3)N1[C@@H]2c1ccc(O)cc1`, the composite z-score turned out to be 2.61 in [1]; 1.22 in assay [2]; 0.188 in [3]; 0.514 in [4]; 1.15 in [5]; 1.17 in [6]. In addition, the composite z-score was determined as 1.13 in assay [7]; 2.25 in assay [9]; 0.497 in assay [10]; 1.56 in assay [11]; 2.91 in assay [15]; 1.08 in assay [17]. Moreover, the composite z-score amounted to 1.11 in assay [18], 1.05 in assay [19] and 0.0645 in [20]. Moreover, the z-score in [8] was -2.05 (inactive); in [12], -3.75 (inactive); in assay [13] it was -2.94 (inactive); in assay [14], -1.62 (inactive); in assay [16], 3.27 (inactive).
